Screens as filed in PubChem.
KB-3-1 cytotox – KB-3-1 parental cell cytotoxicity; KB-3-1 viability, CellTiter-Glo ATP luminescence, 72 h; Potency, µM (top dose mostly 46.1 µM), most hits filed as cytotoxic; hit rate 1.4% among 400,000; further: nearly all actives have a fitted effect of over 60% in size
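Parental KB-3-1 adenocarcinoma cells in phenol-red-free DMEM with 10% FBS were pin-treated with compounds at several concentrations, incubated 72 h at 37 °C, and viability read by CellTiter-Glo luminescence; concentration-effect curves were fitted after normalization.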
HT1080 IDH1KD tx – kills HT-1080 cells with IDH1 knockdown; HT-1080 IDH1 knockdown viability, ATP luminescence, 48 h; Potency, µM (doses to about 46.1 µM), usual class: cytotoxic; hit rate 2% among 360,000; AID 686971
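CellTiter-Glo luminescence after 48 h compound exposure at 37 degrees C of IDH1-knockdown HT-1080 cells in 5% FBS RPMI. %Activity scaled between DMSO wells and cell-free media wells, with curves fitted and assigned curve classes.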
ATXN2 expr inh – ATXN2 expression inhibition; hit rate 0.72% among 360,000; Potency, µM (highest dose often 57 µM), usual class: inhibitors; HEK-293 ATXN2-luciferase reporter, luminescence, 24 h; further: nearly all actives have a fitted effect of over 55% in size
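qHTS (up to 57 uM final) was run with 24 h compound exposure of reporter cells at 37 °C. Each well was multiplexed: SteadyGlo luminescence measured ATXN2-luciferase expression after a fluorogenic Gly-Phe-AFC viability readout (25 uM final).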
HT1080NT lethal – kills 2HG-producing HT-1080-NT fibrosarcoma cells | HT-1080-NT fibrosarcoma viability, CellTiter-Glo ATP luminescence, 48 h | Potency, µM (highest dose often 46.1 µM), actives largely listed as cytotoxic | AID 686970 | hit rate 1.6% among 360,000;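 further: NT is the 2HG producing partner of a matched IDH1 knockdown line; nearly all actives have a fitted effect of over 55% in size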
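Luminescent CellTiter-Glo readout after 48 hours of compound exposure at 37 degrees C defined viability of HT-1080-NT cells. Activity was normalized to DMSO wells and cell-free media wells; concentration-response curves were fitted and assigned curve classes.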
S2 tox – cell viability loss in ATXN counter-screen | S2 cells (HEK-293 line with an ATXN2-luciferase reporter) viability, CellTiter-Fluor protease fluorescence, 24 h | Potency, µM (top dose mostly 56.7 µM), actives largely listed as cytotoxic | hit rate 0.49% among 400,000 | AID 651635; further: nearly all actives have a fitted effect of over 40% in size
KB-V1 MDR tox – kills drug-selected multidrug resistant KB-V1 cells. AID 1347076. hit rate 3.4% among 400,000. KB-V1 MDR cells viability, CellTiter-Glo, 72 h. Potency, µM (titrated, usually from 46.1 µM), actives largely listed as cytotoxic; further: nearly all actives have a fitted effect of over 60% in size
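KB-V1 MDR subline cells in DMEM (phenol-red free, 10% FBS) exposed to compounds in qHTS concentration series for 72 h at 37 degrees C. Viability read by CellTiter-Glo luminescence; concentration-effect curves fitted after normalization and correction.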
Each line names hits and unclear results; the compound was inactive in the other large screens. This is a sample that favours compounds with a hit; in the whole collection about 6.2% have one here. The call rests on the fitted dose curve; in most records, active means well fitted curve in the direction sought with a large enough effect; inconclusive means small, poorly fitted or top-dose-only effect, or another doubt; inactive means no such curve, though single readings can be large; an effect the other way counts as inactive or inconclusive.

Cc1cccc(N(CC(=O)NCCSCc2ccccc2)S(=O)(=O)c2ccccc2)c1C	ATXN2 expr inh inconclusive (no result: HT1080 IDH1KD tx, HT1080NT lethal)
C=CCNc1ncnc2c1[nH]c1ccc(Cl)cc12	KB-3-1 cytotox 8.2µM, KB-V1 MDR tox inconclusive
O=C(CN1CCN(Cc2ccc(F)cc2)C1=O)NCc1ccc(F)cc1	none (no result: HT1080 IDH1KD tx, HT1080NT lethal)
COc1ccc(-c2nnc(-c3cccs3)o2)cc1OC	KB-V1 MDR tox 6.5µM
COC(=O)c1[nH]c2ccccc2c1NC(=O)CN1CCN(c2cccc(OC)c2)C(C)C1 (stereo not given)	KB-3-1 cytotox 18.4µM, HT1080 IDH1KD tx inconclusive, ATXN2 expr inh inconclusive, KB-V1 MDR tox inconclusive
Cc1cccc(CSc2nc3c(c(=O)[nH]2)CCCC3)c1	none
COc1ccc(OC)c(-c2nnc3n2N=C(c2ccc(OC)c(OCC4CC4)c2)CS3)c1	KB-3-1 cytotox 0.92µM, ATXN2 expr inh inconclusive, S2 tox inconclusive, KB-V1 MDR tox 4.6µM (no result: HT1080 IDH1KD tx, HT1080NT lethal)
Cc1cc(C(=O)CN2c3cccc4cccc(c34)S2(=O)=O)c(C)n1C	KB-3-1 cytotox inconclusive, HT1080 IDH1KD tx 14.6µM
CCOC(=O)Cc1ccc(Nc2nc3cc(-c4sccc4C)sc3c(=O)n2C)cc1	KB-3-1 cytotox 10µM, HT1080 IDH1KD tx 4.6µM, HT1080NT lethal 8.2µM, S2 tox inconclusive, KB-V1 MDR tox 15µM
Cc1ccc(NS(=O)(=O)c2cccc(C(=O)Nc3cc(C)on3)c2)cc1	KB-V1 MDR tox 4.61µM
Cc1ccc(CNC(=O)Cc2ccc(-n3cccc3)cc2)cc1	KB-3-1 cytotox 7.3µM, HT1080 IDH1KD tx 4.6µM, HT1080NT lethal inconclusive, KB-V1 MDR tox 2.3µM
CC(C)(C)OC(=O)N1CCC(c2c(C(=O)N3CCN(c4ccccn4)CC3)cnn2-c2ccccc2Cl)CC1	none (no result: HT1080 IDH1KD tx, ATXN2 expr inh, HT1080NT lethal, S2 tox)
COCCNC(=O)c1ccc2c(c1)nc(C)n2-c1cccc(Cl)c1	none
COc1cc2[nH]c3c(N4CCN(c5ccccn5)CC4)ncnc3c2cc1OC	HT1080 IDH1KD tx inconclusive, HT1080NT lethal 23.1µM, S2 tox inconclusive, KB-V1 MDR tox inconclusive
CCOC(=O)c1c(NC(=O)/C=C/C(=O)O)sc(C)c1-c1ccc(C(C)(C)C)cc1	HT1080 IDH1KD tx 5.8µM, HT1080NT lethal 8.2µM, S2 tox inconclusive, KB-V1 MDR tox inconclusive
O=C1Nc2ccccc2N(O)N1c1ccc(Cl)cc1	none (no result: ATXN2 expr inh)
CC(=O)/C(=N\Nc1ccccc1)Sc1cccc2cccnc12	none
CC(C)(C)c1cnnn1-c1ccc(C(=O)CCl)cc1	KB-3-1 cytotox inconclusive, HT1080 IDH1KD tx inconclusive, HT1080NT lethal inconclusive, S2 tox inconclusive, KB-V1 MDR tox 23.1µM
Cc1ccc(O)c2ncccc12	ATXN2 expr inh 16µM, S2 tox inconclusive (no result: KB-3-1 cytotox, HT1080 IDH1KD tx, HT1080NT lethal, KB-V1 MDR tox)
Nc1ncnc(Nc2ccc(F)cc2)n1	S2 tox inconclusive
Cc1nnsc1C(=O)NC1CCCc2c1cnn2-c1ccc(F)cc1F (stereo not given)	HT1080NT lethal 7.3µM, KB-V1 MDR tox inconclusive
Cc1nn2c(=O)cc(COC(=O)C(c3ccccc3)c3ccccc3)nc2s1	none (no result: HT1080 IDH1KD tx, HT1080NT lethal)
CCC(C)NC(=O)c1sc2nc(C)c(C(=O)Nc3ccc(C)cc3C)c(-c3ccc(Br)cc3)c2c1N (stereo not given)	none (no result: HT1080 IDH1KD tx, HT1080NT lethal)
COc1ccc(NC(=O)c2cccc(-c3ccc(O)cc3)c2)cn1	KB-3-1 cytotox inconclusive, HT1080 IDH1KD tx 2.06µM, HT1080NT lethal inconclusive, S2 tox inconclusive
CCOC(=O)c1cnc(-n2nc(C)cc2C)nc1NC(C)c1ccccc1 (stereo not given)	KB-3-1 cytotox inconclusive, ATXN2 expr inh inconclusive, S2 tox inconclusive, KB-V1 MDR tox 1µM
Clc1ccc(-c2c[n+](Cc3ccc(Cl)cc3Cl)c3n2CCCCC3)cc1	KB-3-1 cytotox inconclusive, HT1080 IDH1KD tx 16µM, ATXN2 expr inh inconclusive, HT1080NT lethal 8.2µM, S2 tox inconclusive
